Data on ten molecules can be found in PubChem BioAssay (NCATS).

Results filed as inconclusive are left out. Calls of active or inactive are those of the source. Calls come from the whole dose curve; as a rule, active = well fitted cell-killing curve with a large enough effect; inconclusive = small, poorly fitted or top-dose-only effect, or effect the other way; inactive = no such curve, though single readings can be large or run the other way.
Potency is the fitted concentration of half-maximal effect.

The nature of this experiment: Viability qHTS for spleen associated tyrosine kinase inhibitor (SYKi) drug resistant MV4-11 cells (AID 1963824). Note: nearly all actives have a fitted effect of over 35% in size. Particulars: SYKi-resistant MV4-11 viability, CellTiter-Glo, 72 h; series mostly up to 45 µM. In a few lines:
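CellTiter-Glo luminescence, read 10 min after reagent addition, reports viability after a 72 hr compound exposure. Cells are an MV4-11 line made resistant to SYK inhibition, seeded at 500 per well onto compound-containing plates.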
A general note: qHTS replaces the single test concentration by a dilution series.
On to `NC(=O)c1csc(C2OC(CO)C(O)C2O)n1` (stereo not given), for which the Potency was 8.2 µM (active).

On to `COc1cc([C@H]2O[C@H](c3cc(OC)c4c(c3)OCO4)[C@H](C)[C@H]2C)cc(OC)c1OC`, for which the Potency is 0.893 µM (active).

In the case of `CC1=C(CCC(C)O[C@@H]2O[C@H](CO)[C@@H](O)[C@H](O)[C@H]2O)C(C)(C)CCC1=O` (stereo not given in full), the Potency entry was “inactive”. The value for `CC(=O)N[C@@H](CC(=O)O)C(=O)N[C@@H](CCC(=O)O)C(=O)N[C@H](C(=O)N[C@@H](CC(=O)O)C(=O)Nc1ccc2c(C)cc(=O)oc2c1)C(C)C` was 6.51 µM (active).

For `CC1CC2OCC3(O)CCC(O)C(C14CC(c1ccoc1)OC4=O)C23CO` (stereo not given), the Potency entry is “inactive”. In the case of `C=C1C(=O)OC2CC(C)=C(C(C)CCCOC(C)=O)C(OC(=O)CC(C)CC)C12` (stereo not given) it was 2.52 µM (active); in that of `COc1cc(NC(=O)c2cccc(-n3cc(NC(=O)Nc4cccc(C)c4)cn3)c2)cc(OC)c1OC`, 9.2 µM (active). In the case of `O=c1cc(N2CCN(c3cccc(C(F)(F)F)c3)CC2)[nH]c(=O)n1C1CCCCC1` it was “inactive”. In the case of `CC(C)c1onc(-c2c(Cl)cccc2Cl)c1COc1ccc(/C=C/c2cccc(C(=O)O)c2)c(Cl)c1` it was 14.8 µM (active). Consider `O=C1Cc2c([nH]c3ccc([N+](=O)[O-])cc23)-c2ccccc2N1`, for which the Potency was 0.502 µM (active).
